Assay outcomes as filed in PubChem BioAssay.
CYP2C19 activ: increases human CYP2C19 enzyme activity; P33261; recombinant CYP2C19, luciferin-H EGE luminescence; hits give high values; 0 = fully inhibited enzyme, 1 = untreated enzyme; activation factor at 5 µM; 96,000 tested, under 10 active;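 active means activation factor of at least 2 at 5 µM in the primary screen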;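 further: 0 = wells with 2.5 mM tranylcypromine and 1 = vehicle-only wells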
CYP2C9 activ: increases human cytochrome P450 2C9 activity; AID 1024; P11712; recombinant CYP2C9, luciferin-H conversion, luminescence; hits give high values; factor 1 = untreated enzyme, 0 = blocked; activation factor at 5 µM; 96,000 tested, 1.4% active;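 active means activation factor of 2 or more for CYP2C9 at a 5 µM dose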;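 further: 0 = sulfaphenazole-blocked wells and 1 = vehicle-only wells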
Mac1 fbg inh: blocks human CD11b/CD18 adhesion to fibrinogen; P05107+P11215; K562 CD11b/CD18 adhesion to fibrinogen, ATPlite luminescence; Mn2+ added to activate the integrin; inhibition, % at 10 µM; 93,000 tested, 0.54% active; AID 1497;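 active means primary inhibition of 50% or more at 10 µM, then 40% or more on retest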
Target sequence (P05107 whole entry, looked up, other chains not shown): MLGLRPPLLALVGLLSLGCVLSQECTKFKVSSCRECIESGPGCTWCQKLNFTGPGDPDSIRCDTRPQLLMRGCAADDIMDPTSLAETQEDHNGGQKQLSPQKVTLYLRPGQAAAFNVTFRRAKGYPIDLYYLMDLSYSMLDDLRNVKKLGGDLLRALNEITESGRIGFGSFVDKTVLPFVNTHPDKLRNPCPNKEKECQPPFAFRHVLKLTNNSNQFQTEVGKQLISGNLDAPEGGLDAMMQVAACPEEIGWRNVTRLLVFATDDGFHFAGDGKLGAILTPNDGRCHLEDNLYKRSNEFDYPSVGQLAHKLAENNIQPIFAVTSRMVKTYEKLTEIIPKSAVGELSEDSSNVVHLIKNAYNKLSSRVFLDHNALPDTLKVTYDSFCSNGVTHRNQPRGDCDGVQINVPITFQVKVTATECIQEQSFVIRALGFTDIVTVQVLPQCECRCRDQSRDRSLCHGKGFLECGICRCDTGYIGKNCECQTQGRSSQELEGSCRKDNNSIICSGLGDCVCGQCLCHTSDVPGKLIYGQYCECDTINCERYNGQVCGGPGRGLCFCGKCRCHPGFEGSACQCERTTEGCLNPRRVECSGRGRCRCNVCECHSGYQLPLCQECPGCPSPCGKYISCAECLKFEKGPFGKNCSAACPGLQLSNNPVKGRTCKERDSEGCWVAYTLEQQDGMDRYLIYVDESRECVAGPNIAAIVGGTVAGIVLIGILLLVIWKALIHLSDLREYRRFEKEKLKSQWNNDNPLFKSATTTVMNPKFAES
CYP2C19 inhib: inhibitors of human CYP2C19 | P33261 | CYP2C19 Supersomes, luciferin-H EGE luminescence, 30 min | inhibition, % at 5 µM | 96,000 tested, 21% active | AID 778;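 active means CYP2C19 inhibition above a set limit at 5 µM in the primary screen, cut at about 50% in these data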;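 further: plate controls were negative control wells for no effect and 2.5 mM tranylcypromine positive control for full effect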
CYP2C9 inhib: inhibitors of human CYP2C9. P11712. AID 777. CYP2C9 Supersomes, luciferin-H conversion, luminescence. 96,000 tested, 20% active. inhibition, % at 5 µM;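 active means blocking of liver enzyme CYP2C9 beyond about 50% at 5 µM, limit read from the data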
Mac1 fbg enh: increases human CD11b/CD18 adhesion to fibrinogen; K562 CD11b/CD18 adhesion to fibrinogen, ATPlite luminescence; activation, % at 10 µM; 93,000 tested, 0.07% active; AID 1499;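 active means 10 µM primary screen giving 50% or more activity, confirmed by 40% or more on retest at that dose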
* hit, by the source's call; · = no result given. Shown are actives, neighbours in structure and some others; about 28% of the full set was active somewhere.

SMILES | CYP2C19 activ | CYP2C9 activ | Mac1 fbg inh | CYP2C19 inhib | CYP2C9 inhib | Mac1 fbg enh
Cc1sc2ncnc(SCC(=O)N3CCC(c4noc5ccc(F)cc45)CC3)c2c1C | 0.4 | 0.2 | -5 | 65* | 79* | -3
CCOC(=O)c1c(C)c(C(=O)N2CCCCCC2)c(C)n1CC | 0.3 | 1.1 | -3 | 67* | -10 | 2
O=C(CN1C(=O)c2cccc3cccc1c23)NCc1ccccn1 | 0.9 | 2.8* | 1 | 8 | -176 | -4
CC(C)c1nc(C#N)c(NCCCn2ccnc2)o1 | 0 | 0.1 | -9 | 100* | 91* | 0
COc1cccc(NC(=O)c2ccc(-n3cccn3)nc2)c1 | 0.8 | 0.8 | · | 18 | 22 | ·
COc1ccc(C)cc1C(=O)CCC(=O)Nc1ccccc1N1CCOCC1 | 0.2 | 0.2 | -7 | 81* | 82* | 1
Nc1nnc(SCCOc2cccc(Br)c2)s1 | 0.1 | 0.5 | · | 92* | 46 | ·
Cc1ccc(NCc2nnc(SC(C)C(=O)N/N=C/c3ccc(C)o3)n2-c2ccccc2)cc1 (centres undefined) | 0.7 | 0.9 | · | 29 | 9 | ·
COC(=O)c1sccc1NC(=O)CSc1nnnn1-c1ccccc1F | 1 | 2.1* | -3 | 4 | -114 | 1
c1ccc(COc2ccc(-c3csnn3)cc2)cc1 | 0.3 | 0.5 | · | 68* | 45 | ·
CCS(=O)(=O)N1CCN(C(=O)COc2ccc(-c3ccccc3)cc2)CC1 | 0.9 | 1 | 3 | 7 | -1 | -5
O=C(OCC(=O)N1CCc2ccccc21)c1cccnc1 | 0.2 | 0.7 | -11 | 77* | 33 | 0
Cn1c(SCc2ccc(Br)cc2)nnc1-c1cccs1 | 0 | 0.2 | 2 | 97* | 76* | -3
COc1ccc(O/C(=N\S(=O)(=O)c2ccccc2)c2ccccc2)cc1 | 0.9 | 0.9 | -26 | 12 | 11 | -1
CCc1cc2cccc(C)c2nc1SCC(=O)c1ccc(NC(C)=O)cc1 | 1 | 0.2 | -1 | 3 | 80* | 1
CCOC(=O)c1cnc(SCC(C)C)nc1N | 0.5 | 0.5 | · | 50* | 50 | ·
Cc1ccc(-c2nc(-c3cccnc3)no2)c(C)c1 | 0.5 | 0.9 | 34 | 52* | 14 | 3
OC(COCc1ccc(Cl)cc1)CN1CCN(c2ccccn2)CC1 (centres undefined) | · | · | 5 | · | · | 2
O=C(c1ccco1)N1CCN(c2nc3ccccc3c(=O)n2-c2ccccc2)CC1 | 0.7 | 0.3 | · | 30 | 67* | ·
Cc1cccc2cc(CN(Cc3ccccc3)C(=O)c3cccc(F)c3)c(Cl)nc12 | 0.6 | 0.4 | 10 | 42 | 62* | -4
COc1ccc2c(c1)N(C)/C(=C1/SC(=NCc3ccccc3)N(c3ccccc3)C1=O)S2 | 0.9 | 0.6 | -13 | 8 | 36 | 39
COc1ccc(Cl)c(Cn2c(NCCCO)nc3c2c(=O)n(C)c(=O)n3C)c1 | 1 | 0.9 | -10 | 2 | 7 | -2
CCOc1ccc(-n2cnnn2)cc1S(=O)(=O)NCCc1ccc(OC)c(OC)c1 | 0.9 | 0.9 | -29 | 10 | 7 | 4
COc1ccc(Cn2c(=O)oc3ccc(C)cc32)cc1OC | 0 | 0.2 | 25 | 98* | 79* | -5
CN(C)/C=C1\N=C(c2cccs2)OC1=O | 0.9 | 1 | -2 | 6 | -4 | -4
SMILES | CYP2C19 activ | CYP2C9 activ | Mac1 fbg inh | CYP2C19 inhib | CYP2C9 inhib | Mac1 fbg enh
CCCCCc1nc2sc3c(c2c(=O)n1NC(=O)c1ccc([N+](=O)[O-])cc1)CC(C)(C)OC3 | · | · | 94 | · | · | -6
CC(=O)c1ccc(NC(=O)c2cc(CC(C)C)on2)cc1 | 0.9 | 0.8 | -8 | 12 | 22 | 1
CCOC(=O)c1sc(C)c(C(=O)NCC(C)(C)CN(C)C)c1N | 1 | 1 | · | -3 | -3 | ·
Cc1ccc(NC(=S)NC(NC(=O)c2ccccc2C)C(Cl)(Cl)Cl)c(C)c1 (centres undefined) | 0.8 | 0.3 | · | 15 | 73* | ·
COc1ccccc1/C=N/NC(=O)CCn1cnc2ccccc21 | · | · | -3 | · | · | 3
Cc1nc(NC(C)c2ccccc2)c2oc3ccccc3c2n1 (centres undefined) | 0.6 | 0.4 | 87 | 44 | 61* | -7
CCOC(=O)c1ccc(CSc2nnc(C)n2N)o1 | 1.2 | 0.8 | 2 | -22 | 20 | -2
Cc1nc2ccccc2n1C1CC(=O)N(Cc2ccccc2)C1=O (centres undefined) | 0.7 | 0.7 | 32 | 31 | 32 | -4
Nc1cc(OC(=O)c2cccs2)nn1S(=O)(=O)c1ccccc1 | 0.9 | 0.6 | -2 | 13 | 40 | -4
c1cnc2ccc(C(c3nnnn3C3CCCC3)N3CCN(c4nc5ccccc5s4)CC3)cc2c1 (centres undefined) | 0.3 | 0.1 | 8 | 70* | 88* | -2
Cc1cc(C)cc(Oc2nc(-c3ccccc3)cc(C)c2S(C)(=O)=O)c1 | 0.5 | 0.1 | -10 | 52* | 89* | 1
Cc1nnc(SCc2c(Cl)cccc2Cl)s1 | 0.4 | 0.9 | 6 | 59* | 6 | 12
COc1ccc2cc(CN(Cc3ccco3)Cc3nnnn3C3CCCCC3)c(=O)[nH]c2c1 | 0.2 | 0.1 | -4 | 84* | 87* | 5
O=C(C(Cc1ccccc1)n1cccc1)N1CCCCCC1 (centres undefined) | 0.3 | 0.6 | 0 | 69* | 37 | -4
CCC(=O)Nc1ccc(-c2nc(-c3ccccc3)n(CC(=O)N3CCCCC3)n2)cc1 | 0.9 | 0.7 | -9 | 7 | 35 | -1
CC(=O)c1cccc(NC(=O)c2ccc(Br)o2)c1 | 0.5 | 0.7 | -3 | 47 | 28 | -1
C=CCn1c(COc2cccc3ccc(C)nc23)nnc1SCC(N)=O | 1 | 1.1 | -17 | -3 | -14 | 0
Cc1nn(-c2ccccc2)c(OC(=O)c2cccs2)c1S(=O)(=O)c1ccc([N+](=O)[O-])cc1 | 0.5 | 0 | 30 | 47 | 99* | -2
COc1cc2c(cc1OC)CN(C(=O)c1ccccc1C(=O)O)CC2 | 1.1 | 1.1 | -8 | -9 | -15 | 0
O=C(O)C(Cc1c[nH]c2ccccc12)NS(=O)(=O)c1cccc2nsnc12 (centres undefined) | · | · | 6 | · | · | 2
COc1ccccc1NC(=O)C(=O)Nc1ccccn1 | 0.8 | 2.3* | · | 18 | -133 | ·
